{
  "source": "the supplement of paper PMC10720658",
  "note": "± gives the standard deviation of the averaged measurements.",
  "data": [
    {"test_system": "AEK1 (Tb927.3.2440)", "test": "percent reduction in TR-FRET probe signal relative to DMSO control; higher = stronger displacement of ATP-site probe (binding)", "details": "1 µM; incubation time 1 h", "units": {"percent reduction in TR-FRET probe signal": "%"}, "values": [
      {"smiles": "O=C1N=C(NCc2cccs2)S/C1=C\\c1ccc2ncccc2c1", "percent reduction in TR-FRET probe signal": "8.12 ± 4.7"},
      {"smiles": "CNC(=O)c1cc(Oc2ccc(NC(=O)Nc3cc(C(C)(C)C)nn3-c3ccc4ncccc4c3)c(F)c2)ccn1", "note": "[DCC-2036 (Rebastinib)]", "percent reduction in TR-FRET probe signal": "21.5 ± 15"},
      {"smiles": "Cc1[nH]c(/C=C2\\C(=O)Nc3ccccc32)c(C)c1CCC(=O)O", "note": "[TSU-68 (SU6668, Orantinib)]", "percent reduction in TR-FRET probe signal": "1.55 ± 4"},
      {"smiles": "CS(=O)(=O)O.Cc1ccc(NC(=O)c2ccc(CN3CCN(C)CC3)cc2)cc1Nc1nccc(-c2cccnc2)n1", "note": "[Imatinib Mesylate (STI571)]", "percent reduction in TR-FRET probe signal": "7.01 ± 21"},
      {"smiles": "COc1cc2ncnc(Nc3cccc(Cl)c3F)c2cc1OC(=O)N1CCN(C)C[C@H]1C", "percent reduction in TR-FRET probe signal": "9.77 ± 13"},
      {"smiles": "COc1cc2ncnc(Nc3ccc(F)c(Cl)c3)c2cc1OCCCN1CCOCC1", "note": "[Gefitinib (ZD1839)]", "percent reduction in TR-FRET probe signal": "5.46 ± 21"},
      {"smiles": "COc1cc2ncnc(Nc3ccc(F)c(Cl)c3)c2cc1NC(=O)/C=C/CN1CCCCC1", "percent reduction in TR-FRET probe signal": "-9.62 ± 5"},
      {"smiles": "O=C1NC(=O)/C(=C/c2cccc(C(F)(F)F)c2)S1", "percent reduction in TR-FRET probe signal": "-3.02 ± 1.9"},
      {"smiles": "O=C(NCCCNc1nc(Nc2cccc(NC(=O)N3CCCC3)c2)ncc1I)c1cccs1", "percent reduction in TR-FRET probe signal": "-0.457 ± 1.2"},
      {"smiles": "N#Cc1ccc2[nH]c(O)c(-c3ccc(CN4CCOCC4)cn3)c2c1", "percent reduction in TR-FRET probe signal": "-12.4 ± 8.1"},
      {"smiles": "Cc1ccc(S(=O)(=O)/C=C/C#N)cc1", "percent reduction in TR-FRET probe signal": "-7.27 ± 4.2"},
      {"smiles": "OCCn1cc(-c2ccc3c(c2)CC/C3=N\\O)c(-c2ccncc2)n1", "percent reduction in TR-FRET probe signal": "-6.91 ± 7.5"},
      {"smiles": "O=C1NC(=O)/C(=C\\c2ccc(-c3ccc(F)cc3)o2)S1", "percent reduction in TR-FRET probe signal": "-0.187 ± 4.6"},
      {"smiles": "N#C/C(=C\\c1ccc(O)c(O)c1)C(=O)NCc1ccccc1", "note": "[AG-490 (Tyrphostin B42)]", "percent reduction in TR-FRET probe signal": "-5.12 ± 12"},
      {"smiles": "CN(C)Cc1cccc(N/C(=C2\\C(=O)Nc3cc(C(=O)N(C)C)ccc32)c2ccccc2)c1", "percent reduction in TR-FRET probe signal": "-0.927 ± 9.6"},
      {"smiles": "CO[C@H]1C[C@@H]2CC[C@@H](C)[C@@](O)(O2)C(=O)C(=O)N2CCCC[C@H]2C(=O)O[C@H]([C@H](C)C[C@@H]2CC[C@@H](O)[C@H](OC)C2)CC(=O)[C@H](C)/C=C(\\C)[C@@H](O)[C@@H](OC)C(=O)[C@H](C)C[C@H](C)/C=C/C=C/C=C/1C", "note": "[Rapamycin (Sirolimus)]", "percent reduction in TR-FRET probe signal": "-8.37 ± 4.2"},
      {"smiles": "CC[C@H](CO)Nc1nc(NCc2ccccc2)c2ncn(C(C)C)c2n1", "note": "[Roscovitine (Seliciclib,CYC202)]", "percent reduction in TR-FRET probe signal": "-4.47 ± 5.4"},
      {"smiles": "Cc1cc(Nc2cc(N3CCN(C)CC3)nc(Sc3ccc(NC(=O)C4CC4)cc3)n2)n[nH]1", "note": "[VX-680 (Tozasertib, MK-0457)]", "percent reduction in TR-FRET probe signal": "10.3 ± 20"},
      {"smiles": "Cc1cc(NC(=O)c2cccc(NC(=O)/C=C/CN(C)C)c2)ccc1Nc1nccc(-c2cccnc2)n1", "percent reduction in TR-FRET probe signal": "-7.17 ± 15"},
      {"smiles": "CCN1CCN(Cc2ccc(Nc3ncc(F)c(-c4cc(F)c5nc(C)n(C(C)C)c5c4)n3)nc2)CC1", "percent reduction in TR-FRET probe signal": "-4.88 ± 6.8"},
      {"smiles": "CNC(=O)CN1CCC(Oc2cc3c(Nc4cccc(Cl)c4F)ncnc3cc2OC)CC1", "note": "[Sapitinib (AZD8931)]", "percent reduction in TR-FRET probe signal": "-5.78 ± 5.4"},
      {"smiles": "CC(=O)Nc1nc(C)c(-c2ccc(Cl)c(S(=O)(=O)NCCO)c2)s1", "percent reduction in TR-FRET probe signal": "-6.5 ± 15"},
      {"smiles": "CCOc1ccn(-c2ccc(F)cc2)c(=O)c1C(=O)Nc1ccc(Oc2ccnc(N)c2Cl)c(F)c1", "percent reduction in TR-FRET probe signal": "-0.77 ± 15"},
      {"smiles": "Cc1cc(Nc2ncc(Cl)c(Nc3ccccc3S(=O)(=O)C(C)C)n2)c(OC(C)C)cc1C1CCNCC1", "percent reduction in TR-FRET probe signal": "-7.62 ± 8.9"},
      {"smiles": "CN(C)CCOc1ccc(-c2nc(-c3ccncc3)c(-c3ccc4c(c3)CC/C4=N\\O)[nH]2)cc1", "percent reduction in TR-FRET probe signal": "3.05 ± 12"},
      {"smiles": "Cn1c(=O)c(F)c(Nc2ccc(I)cc2F)c2c(=O)n(C[C@@H](O)CO)cnc21", "percent reduction in TR-FRET probe signal": "10.1 ± 14"},
      {"smiles": "CCCS(=O)(=O)Nc1ccc(F)c(C(=O)c2c[nH]c3ncc(-c4ccc(Cl)cc4)cc23)c1F", "note": "[Vemurafenib (PLX4032, RG7204)]", "percent reduction in TR-FRET probe signal": "4.16 ± 3"},
      {"smiles": "Cn1cc(-c2ccc3ncc(Cc4ccc5ncccc5c4)n3n2)cn1", "percent reduction in TR-FRET probe signal": "4.34 ± 8.7"},
      {"smiles": "CC(C)Nc1cc(-c2c[nH]c(C(=O)N[C@H](CO)c3cccc(Cl)c3)c2)c(Cl)cn1", "percent reduction in TR-FRET probe signal": "0.153 ± 2.1"},
      {"smiles": "C=CC(=O)Nc1cccc(Nc2nc(Nc3ccc(NC4CN(CCF)C4)cc3OC)ncc2C(F)(F)F)c1", "percent reduction in TR-FRET probe signal": "-12.2 ± 9.2"},
      {"smiles": "COc1cc(Nc2ncc(F)c(Nc3ccc4c(n3)NC(=O)C(C)(C)O4)n2)cc(OC)c1OC.O=S(=O)(O)c1ccccc1", "percent reduction in TR-FRET probe signal": "85.4 ± 8"}
    ]}
  ]
}
